Sfp inh: inhibitors of Bacillus subtilis Sfp phosphopantetheinyl transferase. Q9F4F7. Biochemical Sfp PPTase activity, qHTS. Potency, µM, without a hit: largest response in the series, negative = inhibition, usual class: inhibitors. 310,000 tested, 3.5% active. AID 1490;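 further: the enzyme is Sfp with the accession as filed and its product quenches rhodamine fluorescence; 0% = enzyme reaction without inhibitor and -100% = no enzyme wells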
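Compounds were incubated with enzyme (final 15 nM) for 15 min at room temperature before substrate addition started the reaction. Fluorescence at 525 nm excitation, 598 nm emission was recorded immediately and after 30 minutes.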
JMJD2A Tudor: inhibitors of human JMJD2A Tudor domain. O75164. AID 504339. 390,000 tested, 4.4% active. AlphaScreen JMJD2A-Tudor / H3K4me3 peptide binding. Potency, µM (titrated, usually from 114 µM), for inactives: at the highest dose activity change, negative = inhibition, actives largely listed as inhibitors; further: on the % scale 0 is the no-effect control and ±100 the full control effect; nearly all actives have a fitted effect of over 50% in size
BAZ2B inh: BAZ2B (human) inhibition; 360,000 tested, 4.4% active; Potency, µM (series often up to 114 µM), for inactives: top-dose activity change, negative = inhibition, hits mostly inhibitors; AlphaScreen BAZ2B-H3K14Ac peptide displacement; AID 504333; further: on the % scale 0 is the no-effect control and ±100 the full control effect; nearly all actives have a fitted effect of over 60% in size
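AlphaScreen displacement: compounds (up to 110uM) incubated 30 min at room temperature with a preformed 50 nM BAZ2B/50 nM biotinylated H3K14Ac peptide complex in PBS pH 7.4 with Tween-20. Donor and acceptor beads at 10 ug/mL final added, 20 min light-protected before reading.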
G9a inh-1: blocks human histone lysine methyltransferase G9a; G9a H3K9 monomethylation, AlphaScreen, 2 h; 350,000 tested, 8.8% active; AID 504332; Q96KQ7; Potency, µM (titrated, usually from 102 µM), without a hit: at the top dose activity, negative = inhibition, usual class: inhibitors; further: on the % scale 0 is the no-effect control and ±100 the full control effect; nearly all actives have a fitted effect of over 75% in size
Target sequence (Q96KQ7 913-1193 limits assumed): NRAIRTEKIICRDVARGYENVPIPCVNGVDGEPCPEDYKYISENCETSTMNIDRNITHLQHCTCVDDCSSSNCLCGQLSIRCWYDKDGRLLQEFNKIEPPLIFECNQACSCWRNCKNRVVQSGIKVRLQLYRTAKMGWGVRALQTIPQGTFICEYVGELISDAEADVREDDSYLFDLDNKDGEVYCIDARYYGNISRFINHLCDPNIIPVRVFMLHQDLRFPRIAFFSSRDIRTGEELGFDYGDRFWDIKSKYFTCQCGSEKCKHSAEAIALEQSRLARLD
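Quantitative HTS format: methyltransferase activity on a biotin-tagged H3K9 peptide is measured by AlphaScreen, using a rabbit anti-monomethyl-H3K9 antibody with streptavidin donor and anti-IgG acceptor beads. Final levels are 20 nM enzyme, 500 nM peptide, 20 uM SAM; 2 h RT.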
HP1b binding inh: blocks HP1-beta chromodomain binding to methylated histone tails; AlphaScreen HP1-beta / biotin-H3K9me3 peptide binding; P83916; Potency, µM (series often up to 114 µM), for inactives: at the top dose activity change, negative = inhibition, hits mostly inhibitors; 390,000 tested, 0.56% active; further: nearly all actives have a fitted effect of over 70% in size
Target sequence (P83916 whole entry, looked up): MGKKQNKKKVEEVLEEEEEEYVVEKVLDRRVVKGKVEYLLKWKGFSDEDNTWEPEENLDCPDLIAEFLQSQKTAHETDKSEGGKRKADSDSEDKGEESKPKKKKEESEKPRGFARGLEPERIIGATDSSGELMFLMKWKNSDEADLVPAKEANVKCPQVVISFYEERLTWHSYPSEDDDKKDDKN
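AlphaScreen: HP1-beta (50 nM) preformed 30 min with biotin-H3(1-18)K9me3 peptide (50 nM) in PBS pH 7.4, 0.01% Tween-20. Compound added for 30 min at RT, then streptavidin donor/nickel chelate acceptor beads (10 ug/mL) for 30 min.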
G9a inh-2: inhibits human G9a histone lysine methyltransferase, hit confirmation. shares compounds with JMJD2A Tudor. 370 tested, 89% active. AID 588344. Potency, µM, most hits filed as inhibitors. G9a H3K9 monomethylation, AlphaScreen, 2 h; further: nearly all actives have a fitted effect of over 65% in size
Starred values were filed as active, the others as inactive; u = inconclusive; x = no result shown; [ ] = dose if it differs, or a comment. Shown are actives, neighbours in structure and some others; about 12% of the full set was active somewhere. The call rests on the fitted dose curve; in most records, active means well fitted curve in the direction sought with a large enough effect; inconclusive means small, poorly fitted or top-dose-only effect, or another doubt; inactive means no such curve, though single readings can be large; an effect the other way counts as inactive or inconclusive. Potency means the concentration at half of the fitted maximal effect.

SMILES	Sfp inh	JMJD2A Tudor	BAZ2B inh	G9a inh-1	HP1b binding inh	G9a inh-2
COc1ccc(OC)c(-n2c(SC)nnc2-c2c[nH]c3ccccc23)c1	-2%	-19%	2%	u	29%	x
Cc1cc2nn(-c3ccc(F)cc3)nc2cc1N	u	-25%	-28%	1µM*	8%	0.56*
CCCCN(CCCC)S(=O)(=O)c1ccc(C(=O)Nc2nnc(CSC)o2)cc1	15%	-17%	2%	9%	47%	x
Fc1ccc(N2CCN(c3ncnc4c3nnn4Cc3ccccc3Cl)CC2)cc1	x	-19%	x	x	43%	x
CCOC(=O)N1CCc2c(sc(NCc3sccc3C)c2C(=O)Nc2cc(OC)ccc2OC)C1	x	11µM*	u	2.8µM*	u	5.8*
CCC(Sc1nnnn1C)C(=O)Nc1ccc(C(C)=O)cc1 (stereo not given)	8%	-3%	u	u	7%	11*
COc1ccc(Br)cc1CNc1ccc(N2CCOCC2)cc1	-19%	40µM*	28µM*	u	u	3.2*
CCN(CC)S(=O)(=O)c1ccc(O)c(NC(=O)CN2CCc3ccccc3C2)c1	33%	9%	-3%	15%	34%	x
CN(C)c1cccc(C(=O)Nc2cccc(F)c2)c1	-14%	-35%	u	u	14%	7.1*
O=C(NCC(c1ccco1)N1CCCCC1)c1cc2c(s1)CCCC2 (stereo not given)	x	-18%	2%	22%[12.7 µM]	24%	x
O=C(c1ccc(Cl)c(S(=O)(=O)N2CCCC2)c1)N1CCOCC1	3%	-15%	2%	22%	15%	x
O=C(COC(=O)c1ccc(F)c(S(=O)(=O)N2CCOCC2)c1)Nc1ccc2c(c1)OCO2	x	-11%	-5%	-40%	8%	x
O=S(=O)(NN1CCOCC1)c1ccc(Br)cc1	1%	-3%	0%	0.4µM*	40%	1.6*
CCN(CC)C(=O)C1CCN(Cc2cccc(OCc3ccccc3)c2)CC1	-5%	50µM*	35µM*	2.8µM*	56µM*	28*
O=C1OCC(c2ccccc2)=C1c1ccc(S(=O)(=O)N2CCOCC2)s1	-16%	-32%	u	u	17%	x
Cc1ccc(N2CC(C(=O)Nc3ccc4c(c3)OCCO4)CC2=O)cc1 (stereo not given)	4%	-6%	3%	-9%[59 µM]	22%	x
CCC(=O)CC(NC(=O)OC)c1ccccc1 (stereo not given)	2%	x	x	x	x	x
Clc1cccc(N2CCN(Cc3nc(-c4ccccc4)no3)CC2)c1	10%	24%	36%	18%[59 µM]	106%	x
O=C(N/N=C/c1ccc(-c2ccccc2)o1)c1ccccc1O	9%	-25%	-7%	x	38%	x
CC1CCN(C(=O)Cn2c(=O)n(CCCCCC(=O)NCc3ccccc3Cl)c(=O)c3sccc32)CC1	x	-18%	-2%	20%[59 µM]	34%	x
CCOc1ccc(NC(=O)c2c(NCc3cccnc3)sc3c2CCC(C)C3)cc1 (stereo not given)	x	16µM*	u	2.2µM*	-1%	1.3*
O=C1C2C3C=CC(CO)(O3)C2C(=O)N1c1ccccc1-c1ccccc1 (stereo not given)	1.1µM*	18µM*	9%	0.32µM*	u	0.22*
c1csc(Cc2nn3c(-c4n[nH]c5c4CCC5)nnc3s2)c1	-14%	u	u	u	-15%	13*
Cc1[nH]c2ccccc2c1CCO	-2%	-5%	6%	3%[59 µM]	9%	x
Cc1nn(-c2ccccn2)c2c1C(=O)C(Br)CC2 (stereo not given)	4µM*	13µM*	x	1.3µM*	u	0.25*
COc1ccc2[nH]c3c(c2c1)CCN1C(=O)N([C@@H](C)C(=O)NCc2ccc(F)cc2)C(=O)[C@]31C	9%	-25%	-30%	u	-1%	x
Cc1oc(-c2ccccc2)cc1C(=O)Nc1ccc(N(C)C)cc1	-14%	50µM*	20µM*	2.2µM*	u	1.8*
Cc1ccc(-c2nn3c(C)nnc3s2)cc1NC(=O)c1ccc(-c2cccc(Cl)c2)o1	22µM*	u	-8%	u	55%	u

From PubChem BioAssay
